Assay [1] has as its target Tumor necrosis factor receptor superfamily member 10B (Homo sapiens) (UniProt O14763). Kind of assay: viability loss of caspase-8 NB7 cells with TRAIL – with/without TRAIL, luminescence panel, confirmation (AID 651596). To be noted: NB7 neuroblastoma + caspase-8, TRAIL sensitization, NB7 Caspase-8, with TRAIL, mean of runs, at 10 µM, stronger effect = higher value.
Assay in assay [2]: as above
As to conditions: NB7 neuroblastoma + caspase-8, without TRAIL, NB7 Caspase-8, without TRAIL, mean of runs, at 10 µM.

Drawing on PubChem BioAssay, this text covers activity for 48 compounds.

Chain of Tumor necrosis factor receptor superfamily member 10B (Homo sapiens) (O14763 whole entry, looked up): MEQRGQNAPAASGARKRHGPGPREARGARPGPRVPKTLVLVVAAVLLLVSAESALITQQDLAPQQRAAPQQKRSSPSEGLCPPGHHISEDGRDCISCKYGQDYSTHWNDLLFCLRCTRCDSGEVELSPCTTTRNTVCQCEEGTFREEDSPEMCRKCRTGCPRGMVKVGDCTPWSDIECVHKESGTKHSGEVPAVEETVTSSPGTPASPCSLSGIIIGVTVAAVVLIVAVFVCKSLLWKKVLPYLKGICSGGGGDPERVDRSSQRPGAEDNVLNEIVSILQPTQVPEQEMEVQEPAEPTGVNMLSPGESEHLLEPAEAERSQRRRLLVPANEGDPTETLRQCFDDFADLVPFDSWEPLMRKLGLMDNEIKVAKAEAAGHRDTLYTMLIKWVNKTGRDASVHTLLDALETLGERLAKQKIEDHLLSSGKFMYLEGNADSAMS

In the case of `CC(C)Sc1cc(Cl)nc(NC(=O)Nc2ccccc2)n1`, the activity in assay [1] came out at 98.4%; in assay [2], 99.7%.

On to `CC(OC(=O)c1ccc(S(C)(=O)=O)c([N+](=O)[O-])c1)C(=O)NC1C2CC3CC(C2)CC1C3` (stereo unspecified), for which the activity in assay [1] is 77.8%; in assay [2], 97.9%.

For the compound `CCCCc1ccc(NC(=O)c2cnccn2)cc1`, the activity in assay [1] was 53.3%; in assay [2], 45.1%.

In the case of `COc1cccc(C(=O)Nc2nc3ccccc3[nH]2)c1`, the activity in assay [1] was 91%; in assay [2] it was 85.3%.

Turning to `Cc1ccc(-c2nc(NC(=O)c3nn(C)cc3[N+](=O)[O-])sc2C)cc1C`, the activity in assay [1] turned out to be 98.1%; in assay [2], 99.1%.

On to `CCCCC[C@@H](C)N1C[C@H](COCc2ccccc2)Oc2cc(N3CC[C@@H](N(C)C)C3)ccc2S1(=O)=O`, for which the activity in assay [1] worked out at 13%; in assay [2], 43.6%.

As for `O=C(COc1ccc2ccccc2c1)Nc1nccs1`, the activity in assay [1] amounted to 58%; in assay [2], 55.8%.

Take `Cc1cc(=O)[nH]c2nnc(-c3ccc(Cl)cc3)n12`: the activity was 82.2% in assay [1] and 78.6% in assay [2].

Consider `Cc1nn(-c2ccccc2Cl)c(Cl)c1/C=N/Nc1cccc(C(=O)O)c1`, for which the activity in assay [1] came out at 68.9%; in assay [2], 62.9%.

Regarding `CN(C)S(=O)(=O)c1ccc(-c2cn3ccccc3n2)cc1`, the activity in assay [1] amounted to 66.2%; in assay [2], 73.5%.

With `O=C(Cn1ncc(Cl)c(Cl)c1=O)Nc1ccc2c(c1)OCO2`, the activity in assay [1] and in assay [2] was 99.5% throughout.

`CCC(C)c1ccc2oc(-c3ccc(NC(=O)Cn4cnc5c(=O)n(C)c(=O)n(C)c54)cc3)nc2c1` (stereo unspecified): the activity is 85.3% in assay [1] and 66.9% in assay [2].

With `Cc1cc(Br)ccc1OCCCCNCCO`, the activity turned out to be 28.1% in assay [1] and 41.9% in assay [2].

`O=C(CSc1nnc(NC(=O)c2ccccc2)s1)NCC1CCCO1` (stereo unspecified): the activity is 60.9% in assay [1] and 63.2% in assay [2].

On to `COc1cccc(Nc2nc(N)nc(CCl)n2)c1`, for which the activity came to 98.4% in assay [1] and 92% in assay [2].

`O=C(Nc1ccc(N2CCOCC2)c(F)c1)c1cccs1`: the activity amounted to 48.5% in assay [1] and 63.3% in assay [2].

As for `COCCCNc1ccn2nc(-c3ccccc3)cc2n1`, the activity amounted to 50.1% in assay [1] and 35.5% in assay [2].

`COc1ccc(C[C@H](N)C(=O)N[C@H]2[C@@H](O)[C@H](n3cnc4c(N(C)C)ncnc43)O[C@@H]2CO)cc1`: the results for the activity in assay [1] and in assay [2] were 98.4% and 99.2%, respectively.

For `Cc1ccc(-c2nnc(Nc3ccccc3)o2)cc1`, the activity in assay [1] came to 59.7%; in assay [2], 54.5%.

Consider `Cc1ccc2nc(NC(=O)c3ccc(-c4nc5ccccc5s4)s3)sc2c1`, for which the activity came to 56.8% in assay [1] and 17% in assay [2].

As to `COCCn1c(C)cc(C(=O)COC(=O)c2n[nH]c3ccccc23)c1C`, the activity in assay [1] amounted to 88.7%; in assay [2], 86.9%.

Turning to `COc1ccc(C(=O)Nn2c(SCC(=O)N3CCC(C)CC3)nc3ccccc3c2=O)cc1`, the activity is 68.2% in assay [1] and 67.2% in assay [2].

`COc1cc2c(cc1OC)C(c1ccccc1)N(C(=O)CCl)CC2` (stereo unspecified): the activity in assay [1] was found to be 98.3%; in assay [2] it was 92.4%.

For the compound `Nc1c(-c2cccs2)cnc2c(-c3ccc(F)cc3)cnn12`, the activity in assay [1] was determined as 57.5%; in assay [2], 48.8%.

For the compound `COc1ccc2oc(C(=O)N3CCc4ccccc43)c(C)c2c1`, the activity amounted to 82.7% in assay [1] and 82.4% in assay [2].

Take `O=C(OCc1cccc(C(F)(F)F)c1)c1cc(S(=O)(=O)N2CCOCC2)ccc1F`: the activity in assay [1] worked out at 36.8%; in assay [2], 21%.

As to `Cc1cc(C)nc(NC(=O)/C=C/c2ccc3c(c2)OCO3)c1`, the activity in assay [1] came out at 70.2%; in assay [2], 75.5%.

Turning to `CN(C)c1cccc(/C=C(\C#N)c2ccccc2)c1`, the activity turned out to be 28.8% in assay [1] and 40.8% in assay [2].

Consider `CC(=O)Oc1ccc(/C=N\NC(=O)c2cc3c(ccc4ccccc43)o2)cc1`, for which the activity in assay [1] came out at 64.6%; in assay [2] it was 67.7%.

`CCc1cc2c(=O)[nH]c(-c3ccccn3)nc2s1`: the activity in assay [1] stood at 35.9%; in assay [2], 41%.

Turning to `Cc1ccc(C(=O)Nc2ncc(Cc3ccccc3)s2)o1`, the activity in assay [1] is 72.1%; in assay [2], 75%.

For `N#Cc1cc2c(nc1SCC(=O)Nc1nccs1)CCCCC2`, the activity in assay [1] is 67.8%; in assay [2], 69.2%.

On to `CCOC(=O)c1c(NC(=O)COc2ccccc2OCC)sc2c1CC(C)(C)NC2(C)C`, for which the activity in assay [1] amounted to 95.8%; in assay [2], 99.3%.

Consider `O=C(Nc1cccnc1Cl)c1ccc2c(Cl)c3c(nc2c1)CCC3`, for which the activity in assay [1] stood at 78.5%; in assay [2], 78.4%.

On to `O=C(COc1ccc2c(c1)OCO2)Nc1nccs1`, for which the activity came to 52.9% in assay [1] and 54% in assay [2].

Turning to `O=C(/C=C/c1ccccc1Cl)Nc1cccc(O)c1`, the values for the activity in assay [1] and in assay [2] were 61.3% and 42.2%, respectively.

Consider `COc1ccccc1C/C(N)=N/OC(=O)c1cccc([N+](=O)[O-])c1`, for which the activity in assay [1] stood at 89.8%; in assay [2], 69.6%.

As to `COc1cccc(/C=C2\CCc3ccccc3C2=O)c1`, the activity in assay [1] stood at 83.4%; in assay [2], 78.5%.

In the case of `COc1ccc(-c2cc(-c3ccccc3)c(C#N)c(S(C)=O)n2)cc1` (stereo unspecified), the activity worked out at 95.2% in assay [1] and 99.2% in assay [2].

In the case of `COc1ccccc1NC(=O)c1nc(S(=O)(=O)Cc2ccccc2)ncc1Cl`, the activity in assay [1] amounted to 90.7%; in assay [2], 99.2%.

As to `O=[N+]([O-])c1ccc(-c2nc(C(Cl)Cl)c3ccccc3n2)cc1`, the activity in assay [1] was found to be 56.8%; in assay [2], 96.3%.

As for `Cc1ccc(OCC(=O)NC(=S)Nc2ccccn2)c(Br)c1`, the activity stood at 86.3% in assay [1] and 81.9% in assay [2].

For the compound `CCN(Cc1ccccc1)S(=O)(=O)c1ccc(C(=O)N(CCCN(C)C)c2nc3cc(C)cc(C)c3s2)cc1`, the activity in assay [1] was 23.3%; in assay [2], -11.7%.

For the compound `C/C(=N\NC(=O)c1ccc(F)cc1)c1ccccn1`, the activity in assay [1] came to 44.9%; in assay [2] it was 61.7%.

Take `Cc1cccc(-c2cc3nc(-c4ccccc4)cc(=O)n3[nH]2)c1`: the activity in assay [1] amounted to 50%; in assay [2] it was 55.2%.

For `CS(=O)c1nc(-c2ccc(Br)cc2)cc(-c2ccccc2)c1C#N` (stereo unspecified), the activity in assay [1] was 95.7%; in assay [2] it was 97.8%.

On to `NC(Cc1ccc(C(F)(F)F)cc1)c1csc(NC(=O)Nc2ccccc2Oc2ccccc2)n1` (stereo unspecified), for which the activity in assay [1] worked out at 75.1%; in assay [2] it was 93.7%.

`O=C(Nc1ccc(O)cc1)c1ccc(NC(=O)c2cccs2)cc1`: the activity in assay [1] was 85.2%; in assay [2], 84.8%.
